According to ChEMBL document CHEMBL3433997, “St. Jude Leishmania screening dataset” (2016):

Target: Solute carrier family 2, facilitated glucose transporter member 1 (Homo sapiens) (UniProt P11166)
Test: ST_JUDE_LEISH: Cytotoxicity at 2uM final concentration against transgenic Leishmania Mexicana promastigotes LmGLUT1 that are glucose transport deficient and complemented with the human glucose transporter GLUT1. Activity is measured by DNA content using SYBR green in vitro
Type: functional

Sequence of Solute carrier family 2, facilitated glucose transporter member 1 (Homo sapiens) (P11166 whole entry): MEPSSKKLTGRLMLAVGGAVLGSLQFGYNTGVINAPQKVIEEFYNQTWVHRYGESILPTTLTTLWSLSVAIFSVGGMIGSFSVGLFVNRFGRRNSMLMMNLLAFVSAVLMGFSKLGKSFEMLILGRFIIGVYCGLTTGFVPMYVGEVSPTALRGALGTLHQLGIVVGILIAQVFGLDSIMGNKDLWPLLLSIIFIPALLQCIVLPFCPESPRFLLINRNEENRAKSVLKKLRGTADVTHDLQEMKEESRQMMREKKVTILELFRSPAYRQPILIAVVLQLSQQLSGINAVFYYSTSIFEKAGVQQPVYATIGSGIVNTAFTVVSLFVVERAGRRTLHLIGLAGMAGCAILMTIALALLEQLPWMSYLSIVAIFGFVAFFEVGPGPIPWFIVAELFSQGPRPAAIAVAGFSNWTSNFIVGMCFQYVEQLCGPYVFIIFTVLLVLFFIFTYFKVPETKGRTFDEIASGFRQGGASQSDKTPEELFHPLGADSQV

Row | Compound | inhibition
1 | COc1ccc(-n2ccnc2SCC(=O)Nc2cccc(C(F)(F)F)c2)c(OC)c1 | 0.63%
2 | CC(C)CNCc1ccc(-c2cccc(CNC3CCN(Cc4ccccc4)CC3)c2)cc1 | 3.21%
3 | Cn1c(NC(=O)C2CCCN(C(=O)c3ccc(O)c(-c4ccc(Cl)c(Cl)c4)c3)C2)nc2ccccc21 (stereo not given) | 0.08%
4 | CCCc1cc(Cc2cnc(N)nc2N)cc(CC)c1O | 1.7%
5 | Cc1cccc2nc(-c3cccc(-c4ccc(NC(=O)Nc5ccc(F)c(F)c5F)cc4)c3)[nH]c12 | 1.49%
6 | CN1CCC(C(=O)N(Cc2ccc(-c3ccc(CNCCc4ccccc4)cn3)cc2)Cc2cccc(F)c2)CC1 | 3.52%
7 | Nc1ccnc(N2CCC(CCOc3ccnc4cc(Cl)ccc34)CC2)c1 | 11.9%
8 | CC(C)(C)COc1ccc2c(N)n[nH]c2c1 | -1.62%
9 | COc1ccc2c(=NN=Cc3ccccc3F)cc(C)[nH]c2c1 | 1.77%
10 | O=C(Nc1cc(C(F)(F)F)ccc1Cl)c1ccc(Cn2cc(Br)cn2)cc1 | 1.23%
11 | Cc1noc(C)c1CN1Cc2ccccc2OC2(CCN(Cc3c[nH]c4cnccc34)CC2)C1 | -0.38%
12 | CC(=O)N1CCC(C(=O)Nc2ccc(-c3cccc(-c4nc5cccc(C)c5[nH]4)c3)cc2)CC1 | 2.37%
13 | Cc1c(Cc2ccc(C(C)C)cc2)cnc2nc(N)nc(N)c12 | 1.34%
14 | CN(C)CCOc1cc(NC(=O)Nc2cccc3c(-c4ccncc4)cccc23)ccc1I | 4.55%
15 | CCOc1cccc2nc(NCCCNCc3ccc(Cl)c(Cl)c3)cc(NCCCNCc3ccc(Cl)c(Cl)c3)c12 | -3.5%
16 | Fc1ccc2ncc(Cl)c(CCN3CCC(NCc4cc5c(cn4)OCCO5)CC3)c2c1 | 11%
17 | c1cc(CNC2Cc3ccccc3C2)cc(-c2cnc(N3CCNCC3)nc2)c1 | 0.76%
18 | O=C(Nc1ccc(OC2CCN(Cc3ccc(F)cc3)C2)c(Cl)c1)c1ccsc1 (stereo not given) | 4.02%
19 | CCCNC(=O)Nc1ccc(N(C)c2ccnc(NC3CC3)n2)cc1 | 7%
20 | CNCc1cccc2nc(-c3csc(Cc4cc(Cl)ccc4OCC(C)C)n3)[nH]c12 | -0.53%

Row | Compound | inhibition
21 | CCCCCCCCCN1CC[C@@H](CCCc2ccnc3ccc(O)cc23)[C@@H](CC)C1 | -2.45%
22 | Cc1cccc(-c2ccc(NC(=O)C3CCN(Cc4cccc(O)c4)CC3)cc2)c1 | 0.07%
23 | CC1CN(c2cnn(Cc3cccc(NC(=O)Nc4ccc(F)cc4[N+](=O)[O-])c3)c(=O)c2Cl)CC(C)N1 (stereo not given) | -2.05%
24 | O=C(/C=C/c1ccc(Cl)c(Cl)c1)NCCCCCN1CCCN(C(=O)Nc2ccc(Cl)c(Cl)c2)CC1 | -0.96%
25 | CC(C)(C)CNCC(C)(C)c1nc(-c2ccc(Cl)c(O)c2)c(-c2ccncc2)[nH]1 | -1.13%
26 | COc1cccc(CN2Cc3ccccc3OC3(CCN(Cc4c[nH]c5cnccc45)CC3)C2)c1 | -0.87%
27 | CCN(CC)CCOc1ccc(Nc2ncc3cc(-c4c(Cl)cccc4Cl)c(=O)n(C)c3n2)cc1 | 75.8%
28 | O=[N+]([O-])c1cccc(CNCC2CCN(CCc3ccccc3)CC2)c1 | 2.35%
29 | CN1CCN(Cc2cccc(Nc3nccc(Nc4ccc(Oc5ccccc5)cc4)n3)c2)CC1 | 1.89%
30 | COc1cc(NC(=O)c2cc([N+](=O)[O-])ccc2NC(=O)CNC2CCCC(C)C2C)cc(OC)c1 (stereo not given) | 12%
31 | CC1CN(c2cnn(Cc3ccc(NC(=O)Nc4ccc(F)cc4[N+](=O)[O-])cc3)c(=O)c2Cl)CC(C)N1 (stereo not given) | 2.34%
32 | Cc1cc(N[C@@H](Cc2ccccc2)C(=O)NCc2cccs2)nc(NCCc2cccnc2)n1 | 1.39%
33 | COc1ccc(COc2c(OC)cc(Cc3cnc(N)nc3N)cc2OC)cc1 | 5.65%
34 | CN1CCN(c2ccnc3ccc(NC(=O)Nc4ccccc4Br)cc23)CC1 | -3.53%
35 | CCCCN(CCCC)CCCN(CCCN(CCCC)CCCC)c1cc(C)nc(Nc2ccc3cc(Br)ccc3c2)n1 | 12%
36 | CC(C)(C)c1ccc(NC(=O)c2ccc(CN3CCCN(Cc4ccsc4)CC3)cc2)cc1 | 9.06%
37 | CC(C)n1c(C2CCN(CC3CCN(C(=O)/C=C/c4ccc(Cl)c(Cl)c4)CC3)CC2)nc2ccccc21 | 0.12%
38 | O=C(NCc1cccc2ccccc12)C1CCCN(C(=O)c2ccc(O)c(-c3ccc(Cl)c(Cl)c3)c2)C1 (stereo not given) | 1.68%
39 | CC(C)(C)c1ccccc1OCCCON1C(=N)N=C(N)NC1(C)C | 38%
40 | CCOc1ccc2c(c1)N(C(=O)C=Cc1ccccc1)C(C)(C)c1ssc(=S)c1-2 | 0.5%

Target: Hexose transporter 1 (Plasmodium falciparum) (UniProt O97467)
Test: ST_JUDE_LEISH: Cytotoxicity at 2uM final concentration against transgenic Leishmania Mexicana promastigotes LmPfHT that are glucose transport deficient and complemented with the Plasmodium falciparum hexose transporter. Activity is measured by DNA content using SYBR green in vitro
Type: functional

Row | Compound | inhibition
41 | COc1ccc(-n2ccnc2SCC(=O)Nc2cccc(C(F)(F)F)c2)c(OC)c1 | 0.74%
42 | CC(C)CNCc1ccc(-c2cccc(CNC3CCN(Cc4ccccc4)CC3)c2)cc1 | 3.32%
43 | Cn1c(NC(=O)C2CCCN(C(=O)c3ccc(O)c(-c4ccc(Cl)c(Cl)c4)c3)C2)nc2ccccc21 (stereo not given) | -0.09%
44 | CCCc1cc(Cc2cnc(N)nc2N)cc(CC)c1O | 0.94%
45 | Cc1cccc2nc(-c3cccc(-c4ccc(NC(=O)Nc5ccc(F)c(F)c5F)cc4)c3)[nH]c12 | 1.47%
46 | CN1CCC(C(=O)N(Cc2ccc(-c3ccc(CNCCc4ccccc4)cn3)cc2)Cc2cccc(F)c2)CC1 | 0.98%
47 | Nc1ccnc(N2CCC(CCOc3ccnc4cc(Cl)ccc34)CC2)c1 | 22.8%
48 | CC(C)(C)COc1ccc2c(N)n[nH]c2c1 | -1.52%
49 | COc1ccc2c(=NN=Cc3ccccc3F)cc(C)[nH]c2c1 | 1.74%
50 | O=C(Nc1cc(C(F)(F)F)ccc1Cl)c1ccc(Cn2cc(Br)cn2)cc1 | 0.15%
51 | Cc1noc(C)c1CN1Cc2ccccc2OC2(CCN(Cc3c[nH]c4cnccc34)CC2)C1 | -0.56%
52 | CC(=O)N1CCC(C(=O)Nc2ccc(-c3cccc(-c4nc5cccc(C)c5[nH]4)c3)cc2)CC1 | 0.21%
53 | Cc1c(Cc2ccc(C(C)C)cc2)cnc2nc(N)nc(N)c12 | 0.5%
54 | CN(C)CCOc1cc(NC(=O)Nc2cccc3c(-c4ccncc4)cccc23)ccc1I | 3.67%
55 | CCOc1cccc2nc(NCCCNCc3ccc(Cl)c(Cl)c3)cc(NCCCNCc3ccc(Cl)c(Cl)c3)c12 | -0.94%
56 | Fc1ccc2ncc(Cl)c(CCN3CCC(NCc4cc5c(cn4)OCCO5)CC3)c2c1 | 11.7%
57 | c1cc(CNC2Cc3ccccc3C2)cc(-c2cnc(N3CCNCC3)nc2)c1 | 2.77%
58 | O=C(Nc1ccc(OC2CCN(Cc3ccc(F)cc3)C2)c(Cl)c1)c1ccsc1 (stereo not given) | 3.33%
59 | CCCNC(=O)Nc1ccc(N(C)c2ccnc(NC3CC3)n2)cc1 | 5.59%
60 | CNCc1cccc2nc(-c3csc(Cc4cc(Cl)ccc4OCC(C)C)n3)[nH]c12 | 0.5%

Row | Compound | inhibition
61 | CCCCCCCCCN1CC[C@@H](CCCc2ccnc3ccc(O)cc23)[C@@H](CC)C1 | -2.37%
62 | Cc1cccc(-c2ccc(NC(=O)C3CCN(Cc4cccc(O)c4)CC3)cc2)c1 | 1.99%
63 | CC1CN(c2cnn(Cc3cccc(NC(=O)Nc4ccc(F)cc4[N+](=O)[O-])c3)c(=O)c2Cl)CC(C)N1 (stereo not given) | 1.66%
64 | O=C(/C=C/c1ccc(Cl)c(Cl)c1)NCCCCCN1CCCN(C(=O)Nc2ccc(Cl)c(Cl)c2)CC1 | -0.4%
65 | CC(C)(C)CNCC(C)(C)c1nc(-c2ccc(Cl)c(O)c2)c(-c2ccncc2)[nH]1 | 0%
66 | COc1cccc(CN2Cc3ccccc3OC3(CCN(Cc4c[nH]c5cnccc45)CC3)C2)c1 | -0.52%
67 | CCN(CC)CCOc1ccc(Nc2ncc3cc(-c4c(Cl)cccc4Cl)c(=O)n(C)c3n2)cc1 | 83.3%
68 | O=[N+]([O-])c1cccc(CNCC2CCN(CCc3ccccc3)CC2)c1 | 1.86%
69 | CN1CCN(Cc2cccc(Nc3nccc(Nc4ccc(Oc5ccccc5)cc4)n3)c2)CC1 | 7.05%
70 | COc1cc(NC(=O)c2cc([N+](=O)[O-])ccc2NC(=O)CNC2CCCC(C)C2C)cc(OC)c1 (stereo not given) | 4.27%
71 | CC1CN(c2cnn(Cc3ccc(NC(=O)Nc4ccc(F)cc4[N+](=O)[O-])cc3)c(=O)c2Cl)CC(C)N1 (stereo not given) | 1.28%
72 | Cc1cc(N[C@@H](Cc2ccccc2)C(=O)NCc2cccs2)nc(NCCc2cccnc2)n1 | 1.61%
73 | COc1ccc(COc2c(OC)cc(Cc3cnc(N)nc3N)cc2OC)cc1 | 5.76%
74 | CN1CCN(c2ccnc3ccc(NC(=O)Nc4ccccc4Br)cc23)CC1 | -0.8%
75 | CCCCN(CCCC)CCCN(CCCN(CCCC)CCCC)c1cc(C)nc(Nc2ccc3cc(Br)ccc3c2)n1 | 10.1%
76 | CC(C)(C)c1ccc(NC(=O)c2ccc(CN3CCCN(Cc4ccsc4)CC3)cc2)cc1 | 10.4%
77 | CC(C)n1c(C2CCN(CC3CCN(C(=O)/C=C/c4ccc(Cl)c(Cl)c4)CC3)CC2)nc2ccccc21 | -1.72%
78 | O=C(NCc1cccc2ccccc12)C1CCCN(C(=O)c2ccc(O)c(-c3ccc(Cl)c(Cl)c3)c2)C1 (stereo not given) | 1.11%
79 | CC(C)(C)c1ccccc1OCCCON1C(=N)N=C(N)NC1(C)C | 59.3%
80 | CCOc1ccc2c(c1)N(C(=O)C=Cc1ccccc1)C(C)(C)c1ssc(=S)c1-2 | 0.43%
